Results on 14 compounds are retold here after PubChem BioAssay.

Activity calls are given as the source filed them.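 How the source made its calls, unless noted: active means compounds lowering colon cancer cell viability after pretreatment blocking the GSK3B kinase; inactive means the rest.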

Test [1] is described as follows: Wnt pathway potentiators raising nuclear beta-catenin – imaging, WNT3A-conditioned medium, mouse C2C12, NPC library, primary screen (AID 1117326; in the data active means nuclear beta-catenin stimulation mostly above about 4.2%, no sharp cut-off; inactive means mostly below about 10%; further: reference of the scale not given here). The following applies: stronger effect = higher value.
Test [2] is described as follows: stimulators of insulin release from INS-1E, primary screen, cell-based, 5 mM glucose, NPC library (AID 1117329;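 active means compound raises insulin release from rat beta cells at 5 mM glucose, no numeric limit stated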; further: reference of the scale not given here). The following applies: rat INS-1E insulin secretion, at 10 µM, stronger effect = higher value.
The nature of test [3]: growth inhibition of GSK3B-pretreated HCT116 cells – cell-based, CellTiter-Glo, 0.2 to 20 µM (AID 1117336). To be noted: HCT116 viability after GSK3B inhibitor, at 20 µM, stronger effect = higher value. (Cellular ATP, detected with luciferase, serves as a proxy for viable cell number.)
The nature of test [4]: inhibition of endothelial tube formation, primary screen, imaging, VEGF stimulated, CD31 staining, tube area, NPC library (AID 1117340;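 active means compound that reduces growth-factor-driven endothelial tube area in a mixed cell culture, no cutoff stated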). To be noted: VEGF-stimulated ADSC/ECFC co-culture, at 10 µM, stronger effect = higher value.
Test [5] in a line: GLP1 release stimulators, primary, NCI-H716, NPC library (AID 1117341;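 active means compound raises GLP1 secretion from the human gut endocrine cells, with no numeric limit stated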; further: reference of the scale not given here). The following applies: NCI-H716 cells, at 10 µM, stronger effect = higher value.
The nature of test [6]: HCT116 colon cancer cell growth inhibition, primary screen, CellTiter-Glo luminescence, NPC library (AID 1117342;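 active means compounds that lower survival of HCT116 colon cancer cells in the luminescence readout, no numeric limit stated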). To be noted: at 20 µM (top of the series).
The nature of test [7]: reduced SW480 viability measured with CellTiter-Glo, NPC library, primary (AID 1117343;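 active means compounds that lower viability of the colon cancer cells in the luminescence readout, with no numeric limit stated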). The following applies: CellTiter-Glo luminescence; at 20 µM (top of the series).
Test [8] in a line: NPC library primary testing for decreased DLD-1 cell viability via CellTiter-Glo (AID 1117346;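 active means compounds that lower survival of DLD-1 colon cancer cells in the luminescence readout, no cutoff given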). To be noted: DLD-1 viability, CellTiter-Glo luminescence; at 20 µM (top of the series).

In the case of `O=c1[nH]c2cc(Cl)ccc2n1C1CCNCC1`, the nuclear beta-catenin stimulation is 9.1% (inactive) in test [1] (at 10 µM) and 19.6% in test [1] (stimulation, at 2 µM). The insulin secretion stimulation in test [2] is 3.8% (inactive). Also, in test [3], the viability decrease is 1.8% (inactive). Also, the tube area decrease in test [4] is -3.4% (inactive). For the same compound, in test [5], the GLP1 secretion stimulation was 10.2% (inactive). Further, the inhibition of viability in test [6] was 29.9% (inactive). The results for the viability decrease (inhibition) in test [7] and in test [8] were 10.3% (inactive) and 12.5% (inactive), respectively.

`O=c1[nH]c2ccccc2n1C1CCNCC1`: the nuclear beta-catenin stimulation in test [1] (at 10 µM) was 0.8% (inactive); in test [1] (stimulation, at 2 µM) it was -0.9%. For the same compound, the insulin secretion stimulation in test [2] is -0.9% (inactive). In test [3], the viability decrease is -5% (inactive). Further, in test [4], the tube area decrease is -5.4% (inactive). Further, in test [5], the GLP1 secretion stimulation was 1.9% (inactive). For the same compound, the inhibition of viability in test [6] was -8.2% (inactive). Moreover, the viability decrease (inhibition) was -13.1% (inactive) in test [7] and 7.3% (inactive) in test [8].

As to `CC(C)=CC1C(C(=O)OCN2C(=O)C3=C(CCCC3)C2=O)C1(C)C` (stereo unspecified), the nuclear beta-catenin stimulation is 2.5% (inactive) in test [1] (at 10 µM) and 0.7% in test [1] (stimulation, at 2 µM). In addition, the insulin secretion stimulation in test [2] is -1.8% (inactive). For the same compound, the viability decrease in test [3] was 34.8% (inactive). For the same compound, the tube area decrease in test [4] is 16% (inactive). In addition, in test [5], the GLP1 secretion stimulation is -0.5% (inactive). For the same compound, in test [6], the inhibition of viability is 38.2% (inactive). The viability decrease (inhibition) was 63% (active) in test [7] and 5% (inactive) in test [8].

As to `Oc1ccccc1-c1ccccc1`, the nuclear beta-catenin stimulation in test [1] (at 10 µM) was 0.6% (inactive); in test [1] (stimulation, at 2 µM), -0.1%. For the same compound, the insulin secretion stimulation in test [2] was -2.4% (inactive). In test [3], the viability decrease was -2.35% (inactive). Also, the tube area decrease in test [4] is -3.5% (inactive). Also, in test [5], the GLP1 secretion stimulation was -1.2% (inactive). Also, the inhibition of viability in test [6] is -18.2% (inactive). Further, the viability decrease (inhibition) in test [7] is 15.3% (inactive); in test [8], 8.7% (inactive).

As to `C[C@H]1CNCCc2ccc(Cl)cc21`, the nuclear beta-catenin stimulation in test [1] (at 10 µM) is 2.8% (inactive); in test [1] (stimulation, at 2 µM), 0.8%. The insulin secretion stimulation in test [2] was 16.9% (inactive). Moreover, the viability decrease in test [3] is -1.35% (inactive). Besides, in test [4], the tube area decrease was -10.5% (inactive). Also, in test [5], the GLP1 secretion stimulation was 6.1% (inactive). Also, the inhibition of viability in test [6] was 1.7% (inactive). In addition, the viability decrease (inhibition) is 45.3% (inactive) in test [7] and 0.95% (inactive) in test [8].

For `COC(=O)c1cncn1C(C)c1ccccc1` (stereo unspecified), the nuclear beta-catenin stimulation was -0.2% (inactive) in test [1] (at 10 µM) and 0.1% in test [1] (stimulation, at 2 µM). Moreover, the insulin secretion stimulation in test [2] was 1% (inactive). Also, the viability decrease in test [3] was 1.8% (inactive). Besides, in test [4], the tube area decrease was -14.8% (inactive). The GLP1 secretion stimulation in test [5] is 1.6% (inactive). Also, the inhibition of viability in test [6] was -8.6% (inactive). Also, the viability decrease (inhibition) in test [7] is 24.4% (inactive); in test [8], 20.5% (inactive).

For `Oc1ccc(Cl)cc1Cc1ccccc1`, the nuclear beta-catenin stimulation in test [1] (at 10 µM) was 0.2% (inactive); in test [1] (stimulation, at 2 µM) it was 0.1%. In addition, the insulin secretion stimulation in test [2] is 0.7% (inactive). Also, the viability decrease in test [3] was 38.4% (inactive). Besides, in test [4], the tube area decrease was 4.6% (inactive). Also, the GLP1 secretion stimulation in test [5] is 38% (active). For the same compound, the inhibition of viability in test [6] is -2.2% (inactive). In addition, the viability decrease (inhibition) was 118% (active) in test [7] and 85.4% (active) in test [8].

For `C[C@]12CC[C@H]3[C@@H](CC=C4C[C@@H](O)CC[C@@]43C)[C@@H]1CC[C@@H]2O`, the nuclear beta-catenin stimulation is 2.9% (inactive) in test [1] (at 10 µM) and -0.3% in test [1] (stimulation, at 2 µM). For the same compound, in test [2], the insulin secretion stimulation was -1% (inactive). For the same compound, the viability decrease in test [3] was 3.75% (inactive). For the same compound, the tube area decrease in test [4] is -14.6% (inactive). Besides, the GLP1 secretion stimulation in test [5] is -6% (inactive). Further, in test [6], the inhibition of viability was 5.2% (inactive). The viability decrease (inhibition) in test [7] is 28.6% (inactive); in test [8], 1.05% (inactive).

As for `CCN(CC)N(O)N=O`, the nuclear beta-catenin stimulation in test [1] (at 10 µM) was -1.2% (inactive); in test [1] (stimulation, at 2 µM) it was 0.7%. In addition, the insulin secretion stimulation in test [2] is -0.3% (inactive). The viability decrease in test [3] is 2.3% (inactive). The tube area decrease in test [4] was -3.9% (inactive). Besides, in test [5], the GLP1 secretion stimulation is -1.7% (inactive). For the same compound, the inhibition of viability in test [6] was -0.1% (inactive). The viability decrease (inhibition) in test [7] was -1.2% (inactive); in test [8], -7.7% (inactive).

Consider `O=C(O)CCCCCCNC1c2ccccc2CCc2ccccc21`, for which the nuclear beta-catenin stimulation in test [1] (at 10 µM) was -0.3% (inactive); in test [1] (stimulation, at 2 µM), -1.4%. In test [2], the insulin secretion stimulation is -0.2% (inactive). In addition, in test [3], the viability decrease was -7.3% (inactive). In addition, the tube area decrease in test [4] was -4.7% (inactive). Also, the GLP1 secretion stimulation in test [5] was 0.3% (inactive). In addition, in test [6], the inhibition of viability is -9.4% (inactive). For the same compound, the viability decrease (inhibition) in test [7] is 13.9% (inactive); in test [8], -13.1% (inactive).

For the compound `C#CCOC(C(=O)OCCN(C)C)(c1ccccc1)c1ccccc1`, the nuclear beta-catenin stimulation in test [1] (at 10 µM) is 2.7% (inactive); in test [1] (stimulation, at 2 µM), 0.9%. Further, the insulin secretion stimulation in test [2] was 28.7% (active). Also, the viability decrease in test [3] was -8.15% (inactive). For the same compound, in test [4], the tube area decrease is 36.7% (inactive). Also, the GLP1 secretion stimulation in test [5] is 5.3% (inactive). Moreover, in test [6], the inhibition of viability is -6.2% (inactive). Moreover, the viability decrease (inhibition) in test [7] is 17.1% (inactive); in test [8] it was -1.8% (inactive).

In the case of `CNC(C)Cc1ccccc1OC` (stereo unspecified), the nuclear beta-catenin stimulation in test [1] (at 10 µM) is -0.4% (inactive); in test [1] (stimulation, at 2 µM), 1.2%. Further, in test [2], the insulin secretion stimulation was 7.2% (inactive). In test [3], the viability decrease is -1.3% (inactive). Besides, the tube area decrease in test [4] was -13.1% (inactive). The GLP1 secretion stimulation in test [5] was 0.2% (inactive). In addition, the inhibition of viability in test [6] was 9.4% (inactive). The values for the viability decrease (inhibition) in test [7] and in test [8] were 41.8% (inactive) and 43.1% (inactive), respectively.

Turning to `Oc1c(Br)cc(Br)cc1Br`, the nuclear beta-catenin stimulation is -0.6% (inactive) in test [1] (at 10 µM) and -0.3% in test [1] (stimulation, at 2 µM). For the same compound, the insulin secretion stimulation in test [2] is -0.4% (inactive). The viability decrease in test [3] was -83.3% (inactive). The tube area decrease in test [4] is 10% (inactive). Besides, the GLP1 secretion stimulation in test [5] is -3.7% (inactive). Besides, in test [6], the inhibition of viability is -18% (inactive). Moreover, the viability decrease (inhibition) in test [7] is 32.1% (inactive); in test [8], 37.1% (inactive).

As for `CCCCNC(C)(C)[P+](=O)O`, the nuclear beta-catenin stimulation in test [1] (at 10 µM) was -0.8% (inactive); in test [1] (stimulation, at 2 µM), -0.8%. Also, in test [2], the insulin secretion stimulation is -2.5% (inactive). The viability decrease in test [3] was -0.6% (inactive). In addition, the tube area decrease in test [4] was -26.4% (inactive). Besides, the GLP1 secretion stimulation in test [5] was -3.9% (inactive). Besides, in test [6], the inhibition of viability was -4.7% (inactive). The viability decrease (inhibition) in test [7] was 1.4% (inactive); in test [8], -4.2% (inactive).
